Screening data deposited in PubChem by National Center for Advancing Translational Sciences (NCATS).
LASV entry inh: blocks Lassa virus binding to or entry into cells. Lassa virus pseudotype entry inhibition, cell reporter. Potency, µM (titrated, usually from 37.9 µM), usual class: inhibitors. actives 1.2% (n = 300,000). AID 540256; calls by dose curve; tested in HEK293 cells; further: nearly all actives have a fitted effect of over 50% in size
Marburg entry inh: inhibitors of Marburg virus binding or cell entry. Marburg virus pseudotyped entry inhibition, cell reporter. Potency, µM (series often up to 37.8 µM), actives largely listed as inhibitors. actives 1.8% (n = 300,000); calls by dose curve; tested in HEK293 cells
Shiga toxin inh: blocks Shiga toxin action in Vero cells; Vero cells, Shiga toxin protein synthesis inhibition reporter; inhibition, % at 38.7 µM; actives 9.2% (n = 290,000); AID 2315; in the data active means inhibition mostly above about 28%, no sharp cut-off; inactive means mostly below about 43%
Pf growth 96h: inhibits malaria parasite growth, 96 h; P. falciparum luciferase reporter growth, 96 h; AID 504834; Potency, µM (highest dose often 28.7 µM), hits mostly inhibitors; actives 6.9% (n = 320,000)
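Readout is luminescence from an integrated firefly luciferase in P. falciparum. Red cells, 2% hematocrit and 0.05% parasitemia final, were cultured with compound through two parasite generations (96 hours) at 37 C, 5% CO2.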
Pf growth 48h: inhibits P. falciparum growth in the first generation, 48 h | P. falciparum luciferase growth in erythrocytes, 48 h | Potency, µM (top dose mostly 28.7 µM), usual class: inhibitors | actives 5.9% (n = 310,000)
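First compound was added to culture medium, then infected red cells at 0.1% parasitemia and 2% hematocrit (final). After incubation at 37 C under 5% CO2, luciferase detection reagent was dispensed and light output recorded.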
Cycloheximide cs: counter-screen for Shiga toxin inhibitors: cycloheximide protein synthesis inhibition | cell reporter, cycloheximide protein synthesis inhibition counterscreen | max response, % | actives 12% (n = 300,000) | AID 2314; in the data active means max response mostly above about 13%, no sharp cut-off; inactive means mostly below about 14%; further: read at 38.3 µM for the half of the compounds with a filed dose
Numbers stand for hits; 0 = inactive; ? = inconclusive; - = not tested or not shown. Shown are actives, neighbours in structure and some others; about 19% of the full set was active somewhere. Unless noted, the call rests on the fitted dose curve; in most records, active means well fitted inhibition curve with a large enough effect; inconclusive means small, poorly fitted or top-dose-only effect, or another doubt; inactive means no such curve, though single readings can be large or run the other way.

SMILES	LASV entry inh	Marburg entry inh	Shiga toxin inh	Pf growth 96h	Pf growth 48h	Cycloheximide cs
CCOc1ccc(-c2c(=O)n(OCc3ccccc3Br)c3ccccc3[n+]2[O-])c(OCC)c1	-	-	0	0	?	0
O=C(CN1CCN(c2ccccc2)CC1)Nc1ccc(-n2cnnn2)cc1	0	0	0	0	0	0
O=C(NC(=S)N(Cc1ccccc1)c1ccccn1)C1CC1	0	0	0	0	0	13
Nc1c(C(=O)NCc2ccco2)c2nc3ccccc3nc2n1CCc1ccc(F)cc1	0	?	0	?	-	0
COc1cc(CN(C(=O)COc2ccc(C)cc2)c2ccccn2)cc(OC)c1OC	0	0	-	-	-	-
CC[N+]12CCC(CC1)C(=C(c1ccccc1)c1ccccc1)C2	0	0	0	?	0	0
O=C(O)c1cccnc1SCc1ccccc1	0	0	0	0	0	0
C(=C\c1ccccc1)/C=N/Nc1nc2ccccc2s1	0	0	95	0	0	34
Cc1ccc2[nH]c(O)c(N=Nc3ccccc3[N+](=O)[O-])c2c1	0	?	-	-	-	-
CCCOC(=O)c1ccc(Oc2c(-c3ccc(OC)cc3O)n[nH]c2C)cc1	11µM	0	0	?	?	0
COc1ccc(N2CCN(Cc3nc4c(c(=O)[nH]c(=O)n4C)n3CCCc3ccccc3)CC2)cc1	0	0	0	0	?	0
CC(C(=O)O)N1c2cccc3cccc(c23)S1(=O)=O (stereo not drawn)	0	0	0	?	0	0
CC1=CC(C)(C)Nc2ccc(OC(=O)CN3C(=O)c4ccccc4C3=O)cc21	?	?	55	0	15µM	35
CN1C(=O)NC(=O)/C(=C\C=C\c2ccccc2[N+](=O)[O-])C1=O	?	?	0	0	0	24.0
COc1ccc2c(=O)c(-c3ccc(OC)c(OC)c3)coc2c1	-	-	54	0	0	25
CN(C)c1nc(NCc2ccccc2)nc(SCC(=O)Nc2ccccc2Cl)n1	?	?	0	0	0	0
CC1(C)CC(=O)c2cc(N=C/C(C(=O)c3ccccc3)=C(\O)c3ccccc3)c(=O)oc2C1	0	0	185	0	0	43
CCOC(=O)Cn1nnnc1CN(Cc1ccccc1)Cc1cc2cc(CC)ccc2[nH]c1=O	?	?	0	12µM	0	0
C=C(c1ccc(C(=O)O)cc1)c1cc2c(cc1C)C(C)(C)CCC2(C)C	-	-	-	0	?	-
COc1ccc(C(=O)NCCn2ccc3ccccc32)cc1OC	-	-	0	0	0	17.6
Cc1cc(C)c(S(=O)(=O)N2CCN(CCN3C(=O)c4cccc5cccc(c45)C3=O)CC2)cc1[N+](=O)[O-]	0	0	0	?	0	0
O=C1CC(C(=O)O)c2ccccc2N1 (stereo not drawn)	0	0	0	0	0	0
COCC(=O)N(Cc1ccccc1)c1ccccn1	0	0	0	?	0	0
CCc1ccc2[nH]c(=O)c(CN(Cc3ccccc3)Cc3nnnn3Cc3ccco3)cc2c1	?	?	72	0	9.3µM	24
Cn1c(O)c(N=NC(N)=S)c2ccccc21	-	-	-	12µM	?	-
SMILES	LASV entry inh	Marburg entry inh	Shiga toxin inh	Pf growth 96h	Pf growth 48h	Cycloheximide cs
Cc1ccc2c(c1)/C(=N/OC(=O)c1ccc(F)cc1)CCS2	0	0	0	0	0	0
COc1ccc(NC(=O)CN2C(=O)C3(SCC(=O)N3c3cccc(OC)c3)c3ccccc32)cc1 (stereo not drawn)	0	-	-	-	-	-
COC(=O)C1=C(c2cccc(OCc3ccccc3)c2)C[C@@H]2CC[C@H]1N2C(=O)NCc1ccc(OC)cc1	-	-	-	?	7.38µM	-
COc1ccc(C(=O)OCCOc2ccccc2C(C)=O)c(O)c1	0	0	0	0	0	13
Cc1ccc(NC(=O)CSC2=C(C#N)C(c3ccc4c(c3)OCO4)C3=C(CCCC3=O)N2)c(C)c1 (stereo not drawn)	?	0	0	0	?	0
COC(=O)C1=C(c2ccc(F)cc2F)C[C@@H]2CC[C@H]1N2C	-	-	-	0	0	-
COCC(C)OC(=O)c1c(N)n(CC(C)C)c2nc3ccccc3nc12 (stereo not drawn)	0	?	0	-	12µM	0
Cc1cc(NC(=O)c2nn3cccnc3c2Cl)no1	?	0	34	0	-	40
CN(C)/N=C/C=C1\CCC/C(=C/c2cccs2)C1=O	-	-	82	0	0	61
CCN(CC(=O)NC(C)(C)C)Cc1nc2c(Br)cc(Br)cc2c(=O)[nH]1	0	?	0	9.3µM	12µM	0
CCOC(=O)c1c(C)nc(C)c2c(=O)oc3ccccc3c12	0	0	92.6	0	0	33.4
Cn1c(O)c(N=Nc2ccccc2[N+](=O)[O-])c2ccccc21	0	0	75	0	0	31
CCOc1cc(N2CCOCC2)c(OCC)cc1NC(=O)c1ccc2ccccc2n1	0	0	53	?	13µM	28
COc1ccc(NC(=S)NCCC(c2ccccc2)c2ccccc2)c(OC)c1	?	?	0	?	?	0
Nc1nc(NCCCN2CCOCC2)nc(Nc2ccc(F)cc2)c1[N+](=O)[O-]	0	?	0	?	13µM	0
c1ccc(-c2cnnc(N3CCOCC3)n2)cc1	0	?	68.2	0	0	63.1
Brc1cc2c(cc1C1Nc3ccccc3C3C=CCC31)OCO2 (stereo not drawn)	0	?	0	0	?	0
CC1Nc2ncnc(N3CCc4ccccc4C3)c2N(Cc2ccc(Br)cc2)C1=O (stereo not drawn)	-	-	-	6.6µM	2.1µM	-
CCOC(=O)Cc1csc(NC(=O)c2csc(C)c2)n1	0	0	35	-	0	28
Cc1c(Cl)cccc1NC(=S)NCc1ccco1	-	-	0	0	0	0
CC(C)OCCCN(CC(O)c1ccccc1)CC(O)c1ccccc1 (stereo not drawn)	0	0	0	?	10µM	0
N#Cc1cccc(NC(=O)C2CCN(c3nc(-c4ccc(Cl)cc4)no3)CC2)c1	0	-	-	-	-	-
CC1(C)CC(NCc2cccc([N+](=O)[O-])c2)CC(C)(C)N1	0	0	0	0	0	17
O=C(O)c1ccc(Nc2c3ccccc3nc3ccccc23)cc1	0	0	0	0	2.1µM	0
O=C(NC(Cc1c[nH]c2ccccc12)C(=O)Nc1ccc(F)cc1)c1cccs1 (stereo not drawn)	1.4µM	?	0	?	?	0
SMILES	LASV entry inh	Marburg entry inh	Shiga toxin inh	Pf growth 96h	Pf growth 48h	Cycloheximide cs
CC1=C(C(=O)OCc2cc(C)on2)N2C(=O)[C@@H](NC(=O)OCc3cc(C)on3)[C@H]2SC1	-	-	-	0	0	-
CCc1ccccc1N(C(=O)CNC(=O)c1ccco1)C(C(=O)NC1CCCC1)c1cccnc1 (stereo not drawn)	0	0	0	0	0	0
CCOc1ccc(OCC)c(-c2c(=O)n(OCc3ccccc3Br)c3ccccc3[n+]2[O-])c1	?	0	0	9.3µM	?	0
COc1ccc(C(=O)N(CC2CCCO2)C(C(=O)NCCC(C)C)c2ccc(C)cc2)cc1OC (stereo not drawn)	?	0	0	0	?	0
COc1ccc(C=NNc2ccc([N+](=O)[O-])cn2)cc1	0	?	-	-	-	-
O=C(Cn1cnc2sc3c(c2c1=O)CCCC3)NCC(=O)Nc1c(F)cccc1F	-	-	0	?	0	0
Cc1ccc(OCc2cc(C(=O)N(C)CC3CCOCC3)no2)cc1C	-	-	133.2	?	0	77.1
O=C(NCc1ccco1)c1cccnc1-c1nc2ccccc2s1	0	0	0	-	0	0
CCN(CC)C(=O)CSc1nc2ccccc2c(=O)n1OC	0	0	0	13µM	0	0
Cc1nn(CC(=O)N2N=C(C(F)F)CC2(O)C(F)F)c(C)c1[N+](=O)[O-] (stereo not drawn)	0	0	0	0	0	0
